# AmpC detergent: qHTS Inhibitors of AmpC Beta-Lactamase (assay with detergent); Potency, µM (titrated, usually from 114 µM), for inactives: at the top dose activity change, negative = inhibition, usual class: inhibitors; AmpC hydrolysis of nitrocefin, absorbance 480 nm, 0.01% Triton; P00811; hit rate 0.041% among 370,000; AID 485294, 2010;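 note: potency is the fitted concentration of half-maximal effect; 0% = no-compound wells and -100% = no-enzyme wells; nearly all actives have a fitted effect of over 25% in size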
# Target sequence (P00811 whole entry, looked up): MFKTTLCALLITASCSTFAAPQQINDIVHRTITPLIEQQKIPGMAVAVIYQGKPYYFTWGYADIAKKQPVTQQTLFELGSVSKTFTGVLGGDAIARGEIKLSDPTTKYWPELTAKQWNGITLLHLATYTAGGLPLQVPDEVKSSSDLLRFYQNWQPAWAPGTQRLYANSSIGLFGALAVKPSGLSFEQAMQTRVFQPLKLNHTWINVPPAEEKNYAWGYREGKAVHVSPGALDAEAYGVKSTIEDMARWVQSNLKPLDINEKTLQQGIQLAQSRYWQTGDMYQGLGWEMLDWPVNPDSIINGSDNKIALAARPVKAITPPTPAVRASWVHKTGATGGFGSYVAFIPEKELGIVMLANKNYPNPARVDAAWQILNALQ
#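 AmpC (5.3 nM in the dispensed reagent) in 20 mM phosphate pH 7.0 with 0.01% (detergent screen) or 0.0001% Triton X-100 was preincubated with compounds for 15 min at room temperature. Nitrocefin was then added from an 800 uM solution, and hydrolysis was followed at 480 nm.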
# AmpC inh no detg: qHTS Inhibitors of AmpC Beta-Lactamase (assay without detergent) | AmpC nitrocefin hydrolysis, absorbance 480 nm, 0.0001% Triton | Potency, µM (doses to about 57.1 µM), for inactives: at the highest dose activity change, negative = inhibition, most hits filed as inhibitors | hit rate 0.52% among 330,000;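 note: potency is the fitted concentration of half-maximal effect; plate controls were no compound for no effect and no enzyme for full effect; nearly all actives have a fitted effect of over 20% in size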
#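 20 mM phosphate pH 7.0 + 0.01% (detergent screen) or 0.0001% Triton X-100; 5.3 nM AmpC reagent; cpd preinc 15 min RT; nitrocefin (800 uM stock) to start; A480 q20 s × 4 min; Activity was normalised to no-enzyme and no-compound control wells.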
# SARS PLpro yeast-1: qHTS of Yeast-based Assay for SARS-CoV PLP | hit rate 0.19% among 330,000 | S. cerevisiae expressing SARS-CoV PLpro, growth rescue | AID 485353, 2010 | Potency, µM (titrated, usually from 32.9 µM), for the others: at the highest dose activity, positive = growth rescue, usual class: activators; calls by dose curve; note: potency is the fitted concentration of half-maximal effect; 0% is about no effect; nearly all actives have a fitted effect of over 55% in size
# VACV mCherry inh: qHTS for Stage-Specific Inhibitors of Vaccinia Orthopoxvirus: mCherry Reporter Primary qHTS. hit rate 0.63% among 310,000. Vaccinia virus mCherry reporter infection, fluorescence. Potency, µM (series often up to 36.5 µM), without a hit: top-dose activity change, negative = inhibition, usual class: inhibitors; calls by dose curve; tested in A549 cells; note: potency is the fitted concentration of half-maximal effect; % is set by controls: 0 for no effect and ±100 for the full control effect; nearly all actives have a fitted effect of over 35% in size
# VACV Venus inh: qHTS for Stage-Specific Inhibitors of Vaccinia Orthopoxvirus: Venus Reporter Primary qHTS | Vaccinia virus Venus reporter expression, fluorescence | AID 720580, 2013 | Potency, µM (top dose mostly 36.5 µM), inactives show top-dose activity change, negative = inhibition, usual class: inhibitors | hit rate 0.46% among 330,000; calls by dose curve; tested in A549 cells; note: potency is the fitted concentration of half-maximal effect; % is set by controls: 0 for no effect and ±100 for the full control effect; nearly all actives have a fitted effect of over 30% in size
# AMA1-RON2 inh: qHTS for Inhibitors of AMA1-RON; Towards Development of Antimalarial Drug Lead: Primary Screen; Plasmodium falciparum AMA1 (3D7) - RON2 peptide interaction; AlphaScreen AMA1-biotinylated RON2 peptide binding; Potency, µM (series often up to 58.2 µM), without a hit: at the top dose activity change, negative = inhibition, usual class: inhibitors; hit rate 0.2% among 360,000;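 note: potency is the fitted concentration of half-maximal effect; 0% = vehicle wells and -100% = peptide control; nearly all actives have a fitted effect of over 45% in size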
#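 AMA1 (3D7) with his tag at 25 nM final met compounds first, then biotinylated RON2 peptide at 25 nM; detection used donor plus acceptor beads, 10 µg/mL apiece, read by AlphaScreen after 30 min at room temperature.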
# SARS PLpro yeast-2: qHTS of Yeast-based Assay for SARS-CoV PLP: Hit Validation | yeast expressing SARS-CoV PLpro, growth phenotype rescue | calls only | shares compounds with SARS PLpro yeast-1 | hit rate 19% among 1,000; call rule not given here
# An asterisk follows results filed as active; i = inactive; ? = inconclusive; . = not tested or not shown; + = active, no number; [ ] = another dose, or the depositor's remark. Most compounds without a hit are left out; they make up all but 1.4% or so of the library. Unless noted, calls come from the whole dose curve; as a rule, active = well fitted curve in the direction sought with a large enough effect; inconclusive = small, poorly fitted or top-dose-only effect, or another doubt; inactive = no such curve, though single readings can be large; an effect the other way counts as inactive or inconclusive.
SMILES,AmpC detergent,AmpC inh no detg,SARS PLpro yeast-1,VACV mCherry inh,VACV Venus inh,AMA1-RON2 inh,SARS PLpro yeast-2
Cc1ccc(C(=O)N2CCOc3ccc(CN4CCN(Cc5ccccn5)CC4)cc3C2)cc1,.,.,.,-6%,-3%,.,.
Cc1cc(C)cc(N2CCn3c2nc2c3c(=O)n(CCc3ccccc3)c(=O)n2C)c1,19%,.,.,-7%,-3%,.,.
Cc1cccc(CNc2ncnc3ccc(-c4cccnc4)cc23)c1,?,-30%,-3%,-2%,-4%,.,.
CCOC(=O)C[C@H]1c2cc(F)ccc2S(=O)(=O)N1Cc1cc(OC)c(OC)c(OC)c1,.,.,.,i,-9%,.,.
CCN(Cc1ccccc1)S(=O)(=O)c1ccc(C(=O)N2CCN(c3nc4ccccc4s3)CC2)cc1,-3%,-13%,2.8µM*,-22%,-23%,18%,i
Cc1ccc(C(=O)Nc2nc(-c3ccccc3)c(-c3ccccc3)o2)cc1,-9%,-22%,10µM*,-22%,-7%,69%,+
COc1ccc(C(=O)NCC2Cc3cccc(-c4cncnc4)c3O2)c(OC)c1OC (stereo not drawn),.,.,.,-24%,-18%,.,.
COC(=O)[C@@]1(C)[C@H]2C(=O)N(Cc3ccccc3)C(=O)[C@H]2[C@H]2CN=C(SCc3ccccc3)N21,.,39%,29%,-18%,?,-15%,.
COC(=O)Nc1ccccc1C(=O)N1CCC(O)(c2ccc(Cl)cc2)CC1,?,-1%,?,-2%,-9%,8%,i
O=C(CSCc1ccccc1)N/N=C/c1ccccc1OCc1ccccc1,-8%,-30%,-6%,-6%,-10%,4%,.
COc1ccccc1N1CCN(C(=O)C2CCN(S(=O)(=O)c3cccs3)CC2)CC1,15%,.,.,-9%,-3%,.,.
COc1cc(/C=C2\C=Cc3ccccc32)cc(OC)c1OC,.,.,.,-7%,-7%,.,.
CCN(CC)S(=O)(=O)c1cccc(NC(=O)COC(=O)c2cc(C)oc2C)c1,?,-27%,0%,-6%,-7%,-5%,.
COc1ccc(S(=O)(=O)N(CC(=O)N2CCC(C)CC2)c2ccc(C)cc2)cc1,-11%,.,.,-6%,-7%,.,.
CCN(CC)S(=O)(=O)c1cccc(C(=O)N/N=C(\C)c2ccc(O)cc2O)c1,2%,-58%,3.5µM*,?,?,-11%,i
C=CCN(CC=C)C(=S)NC(=O)/C=C/c1ccccc1,?,-20%,2.8µM*,-14%,3%,14%,i
C=CSc1sc(Cl)c(N2CCOCC2)c1[N+](=O)[O-],4%,-15%,0%,-12%,-8%,?,.
O=c1cc(CO)oc(C(Nc2ccccn2)c2ccccc2Cl)c1O (stereo not drawn),-12%,-25%,13µM*,-12%,-22%,-9%,i
O=C(c1ccccc1-n1cccn1)N1CCOc2c(cc(-c3ncc(C(F)(F)F)cc3Cl)cc2OCC2CCCO2)C1 (stereo not drawn),.,.,.,-8%,-5%,.,.
NC(=S)N/N=C\c1c2ccccc2cc2ccccc12,-4%,-42%,14µM*,?,?,43%,i
COC(=O)[C@@H]1CCCN1Cc1ccc2c(c1)CN(Cc1cccn1-c1ccccn1)CCO2,.,.,.,-3%,8%,.,.
Oc1c(CN2CCOCC2)cc(COCc2ccccc2)c2cccnc12,-6%,31%,.,7.1µM*,?,?,+
CCOC(=O)N1CCN(S(=O)(=O)c2ccc(C(=O)NNc3nc4ccc(Cl)cc4s3)cc2)CC1,?,?,10µM*,?,?,145%,+
O=C(COC(=O)c1ccc(NS(=O)(=O)c2cccs2)cc1O)NCc1ccccc1,2%,-24%,1%,-10%,-13%,-11%,.
NC(=S)N/N=C/c1ccc2c(c1)OCCO2,4%,-17%,14µM*,11µM*,10µM*,49%,+
C[C@]12c3[nH]c4cc(-c5ccco5)ccc4c3CCN1C(=O)[C@@H](CC(=O)NCCCn1ccnc1)C[C@@H]2C(=O)N1CCOCC1,.,236%,?,-14%,-8%,?,i
CCc1cc(C(=O)NNC(=S)NC2CCCCC2)cs1,3%,?,4%,.,.,127%,.
